# Results filed as inconclusive are left out. Where a call stands in place of a potency, no number is given. A number with no mark means an inactive call. The source made the active and inactive calls. Unless noted, the call rests on the fitted dose curve; in most records, active means well fitted curve in the direction sought with a large enough effect in the repeat runs; inconclusive means weak or mixed curves; inactive means no such curve, though single readings can be large; an effect the other way counts as inactive or inconclusive.
# Columns and labels:
# [1] = target: Peroxisome proliferator-activated receptor delta (Homo sapiens) (UniProt Q03181); experiment: qHTS assay to identify small molecule agonists of the peroxisome proliferator-activated receptor delta (PPARd) signaling pathway (AID 743212; calls by dose curve)
# Chain of Peroxisome proliferator-activated receptor delta (Homo sapiens) (Q03181 whole entry, looked up): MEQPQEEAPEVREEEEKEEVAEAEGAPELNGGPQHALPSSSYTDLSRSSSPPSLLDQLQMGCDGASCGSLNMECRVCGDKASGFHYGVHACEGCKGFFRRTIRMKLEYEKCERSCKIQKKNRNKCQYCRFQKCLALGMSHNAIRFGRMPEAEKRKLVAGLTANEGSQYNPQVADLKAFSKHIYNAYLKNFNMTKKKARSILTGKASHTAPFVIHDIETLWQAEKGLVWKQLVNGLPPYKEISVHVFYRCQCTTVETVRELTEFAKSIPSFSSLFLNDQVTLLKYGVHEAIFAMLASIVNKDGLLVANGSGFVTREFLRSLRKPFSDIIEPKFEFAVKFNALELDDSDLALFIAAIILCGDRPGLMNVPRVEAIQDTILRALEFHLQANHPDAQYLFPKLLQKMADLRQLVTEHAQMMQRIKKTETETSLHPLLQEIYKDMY
# How it was run: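 GeneBLAzer PPARd UAS-bla HEK293H cells (beta-lactamase reporter under UAS control), plated and rested 5 h at 37 C, then exposed to compounds in DMSO at 37 C; LiveBLAzer B/G FRET substrate added, 2 h room temperature, fluorescence read.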
# [2] = qHTS assay to identify small molecule antagonists of the peroxisome proliferator-activated receptor delta (PPARd) signaling pathway - cell viability counter screen (AID 743213); further: nearly all actives have a fitted effect of over 50% in size; further: potency means the concentration at half of the fitted maximal effect
# How it was run: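 Same-well viability: cells pre-incubated 5 h, dosed with compound plus 300 nM L165041, kept 17 h at 37 C, FRET substrate 2 h RT, then CellTiter-Glo 30 min RT and luminescence.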
# [3] = target: Peroxisome proliferator-activated receptor delta (Homo sapiens) (UniProt Q03181); experiment: qHTS assay to identify small molecule antagonists of the peroxisome proliferator-activated receptor delta (PPARd) signaling pathway (AID 743215; active means well fitted inhibition curve with a large enough effect in the signal ratio in the repeat runs, not every such curve was filed as active; the % refers to the signal ratio;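 further: cells stimulated with agonist L165041 at 300 nM final during compound exposure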; further: potency means the concentration at half of the fitted maximal effect; on ratio activity, negative = inhibition: series mostly up to about 62 µM)
# How it was run: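 With L165041 present at 300 nM final, compounds were incubated 17 h at 37 C on PPARd UAS-bla HEK293H cells. A FRET-based beta-lactamase substrate was then applied for 2 h at room temperature and fluorescence intensity recorded.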
# [4] = target: Bile acid receptor (Homo sapiens) (UniProt Q96RI1); experiment: qHTS assay to identify small molecule antagonists of the farnesoid-X-receptor (FXR) signaling pathway (AID 743217; active means well fitted inhibition curve with a large enough effect in the signal ratio in the repeat runs, not every such curve was filed as active; the % refers to the signal ratio)
# Chain of Bile acid receptor (Homo sapiens) (Q96RI1 whole entry, looked up): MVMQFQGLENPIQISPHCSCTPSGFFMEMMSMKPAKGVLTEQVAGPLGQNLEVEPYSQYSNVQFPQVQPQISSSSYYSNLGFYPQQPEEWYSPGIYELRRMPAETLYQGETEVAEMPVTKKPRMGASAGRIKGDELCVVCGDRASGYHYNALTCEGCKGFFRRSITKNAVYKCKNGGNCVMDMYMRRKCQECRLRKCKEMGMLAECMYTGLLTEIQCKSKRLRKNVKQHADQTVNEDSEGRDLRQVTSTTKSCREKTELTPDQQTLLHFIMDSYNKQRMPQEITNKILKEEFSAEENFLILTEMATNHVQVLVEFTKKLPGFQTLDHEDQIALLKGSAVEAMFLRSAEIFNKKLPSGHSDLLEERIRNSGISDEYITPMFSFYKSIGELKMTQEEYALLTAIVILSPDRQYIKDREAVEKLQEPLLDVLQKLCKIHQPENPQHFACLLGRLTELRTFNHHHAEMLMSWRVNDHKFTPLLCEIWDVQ
# How it was run: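 In this cell-based antagonist screen, inhibition of CDCA-driven (50 uM final) UAS-beta-lactamase expression in HEK 293T cells was measured by FRET fluorescence following 16 h compound exposure at 37 °C.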
# [5] = target: Bile acid receptor (Homo sapiens) (UniProt Q96RI1); experiment: qHTS assay to identify small molecule agonists of the farnesoid-X-receptor (FXR) signaling pathway (AID 743220; active means well fitted activation curve with a large enough effect in the signal ratio in the repeat runs, not every such curve was filed as active; the % refers to the signal ratio)
# How it was run: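 Beta-lactamase reporter under UAS control in GeneBLAzer FXR HEK 293T cells (5000/well) measured with LiveBLAzer FRET substrate after 2 h at room temperature. Compound exposure lasted 16 h at 37C.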
# [6] = qHTS assay to identify small molecule antagonists of the farnesoid-X-receptor (FXR) signaling pathway - cell viability counter screen (AID 743221; active means well fitted cell-killing curve with a large enough effect in the repeat runs, not every such curve was filed as active; further: nearly all actives have a fitted effect of over 50% in size; further: potency means the concentration at half of the fitted maximal effect)
# How it was run: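 FXR-UAS-bla HEK 293T cells were treated with test compounds plus chenodeoxycholic acid (50 uM final) for 16 h at 37 C. Cell viability in the same wells was then read as CellTiter-Glo luminescence after 30 min at room temperature.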
# [7] = qHTS assay to identify small molecule agonists of the farnesoid-X-receptor (FXR) signaling pathway - cell viability counter screen (AID 743218); further: nearly all actives have a fitted effect of over 45% in size; further: potency means the concentration at half of the fitted maximal effect
# How it was run: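 After 16 h at 37 C with test compounds, FXR-bla HEK 293T cells were given LiveBLAzer B/G substrate for 2 h at RT and then CellTiter-Glo; luminescence was taken after 30 min.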
# [8] = target: Vitamin D3 receptor (Homo sapiens) (UniProt P11473); experiment: qHTS assay to identify small molecule antagonists of the vitamin D receptor (VDR) signaling pathway (AID 743223; active means well fitted inhibition curve with a large enough effect in the signal ratio in the repeat runs, not every such curve was filed as active; the % refers to the signal ratio)
# Chain of Vitamin D3 receptor (Homo sapiens) (P11473 whole entry, looked up): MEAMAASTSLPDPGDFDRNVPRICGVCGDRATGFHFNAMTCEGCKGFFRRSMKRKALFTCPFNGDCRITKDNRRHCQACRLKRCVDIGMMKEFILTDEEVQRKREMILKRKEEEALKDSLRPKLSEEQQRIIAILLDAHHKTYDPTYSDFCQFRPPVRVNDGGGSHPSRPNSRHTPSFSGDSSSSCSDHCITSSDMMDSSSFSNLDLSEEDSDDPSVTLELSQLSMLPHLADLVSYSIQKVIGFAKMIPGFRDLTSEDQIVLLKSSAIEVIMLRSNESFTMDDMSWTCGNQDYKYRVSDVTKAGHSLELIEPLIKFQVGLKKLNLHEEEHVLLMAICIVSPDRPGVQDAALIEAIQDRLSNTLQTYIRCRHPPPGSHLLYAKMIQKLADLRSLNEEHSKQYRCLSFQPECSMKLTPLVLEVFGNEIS
# How it was run: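 VDR-bla cells were plated, incubated 4 h at 37C, then given compound and 1alpha,25-dihydroxyvitamin D3 (3 nM final). After 16 h at 37C, LiveBLAzer B/G FRET substrate was added for 2 h at room temperature and fluorescence read.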
# [9] = target: Vitamin D3 receptor (Homo sapiens) (UniProt P11473); experiment: qHTS assay to identify small molecule agonists of the vitamin D receptor (VDR) signaling pathway (AID 743222; calls by dose curve)
# How it was run: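 VDR-bla cells were seeded, left 4 h, treated with compounds in DMSO for 16 h, incubated 2 h at RT with B/G FRET substrate, and read for fluorescence.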
# [10] = qHTS assay to identify small molecule agonists of the peroxisome proliferator-activated receptor delta (PPARd) signaling pathway - cell viability counter screen (AID 743211); further: nearly all actives have a fitted effect of over 55% in size; further: potency means the concentration at half of the fitted maximal effect
# How it was run: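 PPARd-bla HEK293H cells (UAS-beta-lactamase reporter) were treated with compounds for 17 h at 37 C. Viability was then read in the same wells by CellTiter-Glo luminescence after 30 min at room temperature.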
smiles,measurement,setting,value
CCCCCCc1ccc(-c2ccc(C#N)cc2)cc1,Potency,[1],inactive
same,Potency,[2],inactive
same,Potency,[3],inactive
same,Potency,[4],inactive
same,Potency,[5],inactive
same,Potency,[6],inactive
CCOc1ccc(N=Nc2ccc(/C=C/c3ccc(N=Nc4ccc(OCC)cc4)cc3S(=O)(=O)O)c(S(=O)(=O)O)c2)cc1,Potency,[1],inactive
same,Potency,[2],inactive
same,Potency,[3],inactive
same,Potency,[7],inactive
same,Potency,[6],inactive
same,outcome,[8],inactive
COc1cccc(N(C)C(=S)Oc2ccc3c(c2)CCCC3)n1,Potency,[1],inactive
same,Potency,[2],inactive
same,Potency,[3],inactive
same,Potency,[7],inactive
same,Potency,[6],inactive
same,Potency,[9],inactive
CN1CCC(N(Cc2cccs2)c2ccccc2)CC1,Potency,[1],inactive
CC(C)O.CC(C)O.CCOC(=O)/C=C(\C)O.CCOC(=O)/C=C(\C)O.[Ti],Potency,[10],inactive
same,Potency,[2],inactive
same,Potency,[7],inactive
same,outcome,[8],inactive
C=CC(=O)OCCOc1ccccc1,Potency,[10],inactive
same,Potency,[2],inactive
same,Potency,[6],inactive
same,Potency,[9],inactive
Clc1ccc(Cn2c(CN3CCCC3)nc3ccccc32)cc1,Potency,[10],29.8 µM (active)
same,outcome,[8],inactive
CCCCC(CC)COC(=O)COc1ccc(Cl)cc1Cl (stereo not given),Potency,[10],inactive
same,Potency,[2],inactive
same,Potency,[7],inactive
same,Potency,[6],inactive
same,outcome,[8],inactive
CCOc1ccc(O)cc1,Potency,[1],inactive
same,Potency,[2],inactive
same,Potency,[3],inactive
same,Potency,[7],inactive
same,Potency,[6],inactive
same,Potency,[9],inactive
same,outcome,[8],inactive
CC(C)Cc1ccc(C(C)C(=O)OCc2ccccn2)cc1 (stereo not given),Potency,[1],inactive
same,Potency,[2],inactive
same,Potency,[3],inactive
same,Potency,[7],inactive
same,Potency,[5],inactive
same,Potency,[6],inactive
same,Potency,[9],inactive
same,outcome,[8],inactive
CC(=O)c1ccc2c(c1)N(CCCN(C)C)c1ccccc1S2,Potency,[1],inactive
same,Potency,[2],inactive
same,Potency,[3],inactive
CCO[Si](CCCCl)(OCC)OCC,Potency,[1],inactive
same,Potency,[2],inactive
same,Potency,[3],inactive
same,Potency,[7],inactive
same,Potency,[6],inactive
same,outcome,[8],inactive
C=CCOC(=O)CCC1CCCCC1,Potency,[1],inactive
same,Potency,[2],inactive
same,Potency,[3],inactive
same,Potency,[4],inactive
same,Potency,[7],inactive
same,Potency,[5],inactive
same,Potency,[6],inactive
same,Potency,[9],inactive
c1cc(CCCc2ccncc2)ccn1,Potency,[1],inactive
same,Potency,[2],inactive
same,Potency,[3],inactive
same,Potency,[7],inactive
same,Potency,[6],inactive
same,Potency,[9],inactive
CCc1c(C(=O)NN2CCCCC2)nn(-c2ccc(Cl)cc2Cl)c1-c1ccc(Br)cc1,Potency,[10],12.3 µM (active)
same,Potency,[7],24.5 µM (active)
same,Potency,[6],24.5 µM (active)
O=C(Nc1ccccc1)c1ccccc1O,Potency,[1],inactive
same,Potency,[2],inactive
same,Potency,[3],inactive
same,Potency,[7],inactive
same,Potency,[6],inactive
COc1cc(C(=O)OCCCN2CCCN(CCCOC(=O)c3cc(OC)c(OC)c(OC)c3)CC2)cc(OC)c1OC,Potency,[10],inactive
same,Potency,[3],inactive
same,Potency,[7],inactive
same,Potency,[6],inactive
same,Potency,[9],inactive
CCCCCCCCCCCc1ccccc1,Potency,[1],inactive
same,Potency,[2],inactive
same,Potency,[3],inactive
same,Potency,[4],inactive
same,Potency,[7],inactive
same,Potency,[5],inactive
same,Potency,[6],inactive
same,Potency,[9],inactive
same,outcome,[8],inactive
CC1CCC(=O)C1=O (stereo not given),Potency,[1],inactive
same,Potency,[2],inactive
same,Potency,[3],inactive
same,Potency,[7],inactive
same,Potency,[5],inactive
same,Potency,[6],inactive
CCc1cc(C2=C(C(=O)O)N(c3ccccc3C(F)(F)F)S(=O)(=O)c3ccccc32)cc2c1OCO2,Potency,[10],inactive
same,Potency,[3],inactive
same,Potency,[6],inactive
CCN(CC)c1ccc2c(-c3ccccc3C(=O)O)c3ccc(=[N+](CC)CC)cc-3oc2c1,Potency,[10],inactive
same,Potency,[2],inactive
same,Potency,[6],inactive
same,Potency,[9],inactive
Clc1ccc2c(c1)CCc1cccnc1C2=C1CCNCC1,Potency,[1],inactive
same,Potency,[2],15 µM (active)
same,Potency,[3],29.8 µM (active)
same,Potency,[5],inactive
same,Potency,[6],29.8 µM (active)
same,Potency,[9],inactive
C=CC(=O)OCCOCCOCCOCCOC(=O)C=C,Potency,[10],54.4 µM (active)
same,Potency,[2],inactive
same,Potency,[6],inactive
Cc1ccc(C(=O)Oc2ccc(C(O)CNC(C)(C)C)cc2OC(=O)c2ccc(C)cc2)cc1 (stereo not given),Potency,[10],29.8 µM (active)
same,Potency,[5],inactive
same,Potency,[6],inactive
O=C(NCCO[N+](=O)[O-])c1cccnc1,Potency,[1],inactive
same,Potency,[2],inactive
same,Potency,[3],inactive
same,Potency,[7],inactive
same,Potency,[6],inactive
same,Potency,[9],inactive
COCCCN1CCC(NC(=O)c2cc(Cl)c(N)c3c2OCC3)CC1,Potency,[10],inactive
same,Potency,[2],inactive
same,Potency,[7],inactive
same,Potency,[6],inactive
same,outcome,[8],inactive
CCOC(=O)C(O)c1ccccc1 (stereo not given),Potency,[10],inactive
same,Potency,[2],inactive
same,Potency,[7],inactive
same,Potency,[6],inactive
same,outcome,[8],inactive
CCCCCCCCCCCCCCCCCCOS(=O)(=O)O,Potency,[10],49 µM (active)
same,Potency,[2],54.9 µM (active)
same,Potency,[7],34.7 µM (active)
same,Potency,[9],inactive
same,outcome,[8],inactive
C/C=C/C(=O)CC,activation,[1],2.05% [at 13.2 µM]
same,"viability change, negative = cytotoxic",[2],3.59% [at 13.7 µM]
same,"ratio activity, negative = inhibition",[3],2.27% [at 13.7 µM]
same,"viability change, negative = cytotoxic",[7],6.33% [at 13.2 µM]
same,"activity change, negative = cytotoxicity",[6],-0.419% [at 13.2 µM]

# — PubChem BioAssay (Tox21)
